FGF22 binding: binders of human FGF22 protein, primary screen, FGF22 synaptogenesis inhibitor project, biophysical, thermal shift, single point. Fibroblast growth factor 22 (Homo sapiens), Q9HCT0. recombinant FGF22 thermal shift, SYPRO orange fluorescence; percent of sucrose octasulfate shift, DMSO zero. activity (Tm shift, normalised), % at 9.99 µM. actives 1.5% (n = 340,000);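 active means mean Tm shift, scaled 0 neutral to 100 positive control, at about 1.3% or above, every replicate too, limit read from the data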
Target sequence (Q9HCT0 whole entry, looked up): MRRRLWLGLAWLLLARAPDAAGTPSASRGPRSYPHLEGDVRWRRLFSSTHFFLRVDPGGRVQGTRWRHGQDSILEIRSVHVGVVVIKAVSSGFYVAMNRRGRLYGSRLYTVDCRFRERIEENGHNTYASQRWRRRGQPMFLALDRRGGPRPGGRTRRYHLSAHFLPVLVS
rRNA inh HTS: reduced GFP signal of wild-type E. coli, primary screen, bacterial rRNA inhibitor project, GFP/RFP fluorescence, OD600, single point; actives 1.6% (n = 350,000); E. coli WT GFP vs humanized-ribosome RFP mutants, 24 h; stronger effect = lower value; DMSO median 0, no signal -100; GFP signal change (wild-type ribosome), % (no concentration beside the values);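 active means significant combined selectivity score with lowered wild-type GFP, culture density cut under 30%, mutant RFP and density less affected; inactive means any of these conditions unmet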
ADAM10 inh: human ADAM10 inhibitors, primary screen, biochemical, QFRET, HTS. inhibition, % at 7 µM. actives 0.62% (n = 370,000). AID 720582, 2013. recombinant ADAM10, EDANS/DABCYL FRET peptide cleavage, 3 h. Disintegrin and metalloproteinase domain-containing protein 10 (Homo sapiens), O14672;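 active means inhibition above a per-campaign cutoff equal to the mean of compounds falling between control-based bounds plus 3 SD, cut at about 20% in these data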
ADAM17 inh: ADAM17 inhibitors, primary screen, biochemical, QFRET; Disintegrin and metalloproteinase domain-containing protein 17 (Homo sapiens), P78536; recombinant ADAM17, EDANS/DABCYL FRET peptide cleavage; inhibition, % at 6.95 µM; actives 0.83% (n = 370,000);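 active means inhibition above the mean of compounds lying between control limits plus 3 SD, set per campaign, cut at about 8.5% in these data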
proKLK7 act: proKLK7 zymogen activators, primary screen, biochemical, fluorescence intensity; Kallikrein-7 (Homo sapiens), P49862; purified proKLK7, EDANS-DABCYL substrate fluorescence; 100% is mature enzyme control, 0% vehicle; activation, % at 7 µM; actives 0.9% (n = 370,000); AID 652039, 2013;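 active means activation above the mean of all tested compounds plus 3 SD, computed per campaign excluding outliers beyond control limits, cut at about 13% in these data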
Target sequence (P49862 whole entry, looked up): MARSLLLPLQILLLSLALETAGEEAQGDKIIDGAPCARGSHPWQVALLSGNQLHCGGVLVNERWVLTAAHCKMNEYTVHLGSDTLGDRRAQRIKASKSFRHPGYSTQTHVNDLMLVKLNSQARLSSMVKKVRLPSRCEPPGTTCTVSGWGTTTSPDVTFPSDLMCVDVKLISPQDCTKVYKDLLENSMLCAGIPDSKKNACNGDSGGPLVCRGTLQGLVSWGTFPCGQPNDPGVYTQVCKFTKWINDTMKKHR
ADAM10 confirm: human ADAM10 inhibitors, confirmation, biochemical, QFRET, triplicate. shares compounds with ADAM10 inh. ADAM10 QFRET peptide cleavage, EDANS fluorescence. inhibition, % at 6.95 µM. actives 1% (n = 2,100). AID 743208, 2013;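 active means inhibition above about 20% chosen separately for each screening run, limit read from the data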
ADAM17 counter: ADAM17 inhibitors, counter-screen for ADAM10 exosite inhibitor project, biochemical, QFRET, high throughput; shares compounds with ADAM10 inh; ADAM17 QFRET peptide cleavage, EDANS fluorescence; inhibition, % at 6.95 µM; actives 0.5% (n = 2,100); AID 743214, 2013;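 active means mean triplicate inhibition above the solvent-only control wells' mean plus 3 SD, cut at about 12% in these data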
ADAM10 ctr: ADAM10 inhibitors, counter-screen for ADAM17 exosite inhibitor project, biochemical, FRET, human ADAM10; shares compounds with ADAM17 inh; recombinant ADAM10, EDANS/DABCYL FRET peptide cleavage, 3 h; inhibition, % at 6.95 µM; actives 47% (n = 2,900);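 active means mean inhibition over the triplicate runs exceeds the activity threshold set in the earlier primary screen, cut at about 20% in these data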
ADAM17 confirm: ADAM17 inhibitors, hit retest, confirmation, biochemical, QFRET peptide cleavage | actives 65% (n = 2,900) | recombinant ADAM17, EDANS/DABCYL QFRET peptide cleavage | shares compounds with ADAM17 inh | inhibition, % at 6.95 µM;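 active means mean inhibition across replicates above the hit cutoff set in the primary screen, cut at about 8.5% in these data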
A number is an active result; 0 = inactive; - = no result shown. An excerpt weighted towards active compounds, which were near 3.8% of everything screened.

SMILES	FGF22 binding	rRNA inh HTS	ADAM10 inh	ADAM17 inh	proKLK7 act	ADAM10 confirm	ADAM17 counter	ADAM10 ctr	ADAM17 confirm
COc1ccc2c3c(n(C)c2c1)[C@@H](CO)N(Cc1ccccc1F)CC31CCN(C(C)=O)CC1	-	0	-	-	-	-	-	-	-
CO[C@@H]1CN(C)C(=O)c2ccc(NC(=O)c3cccc(F)c3)cc2OC[C@@H](C)N(C)C[C@H]1C	0	0	-	-	-	-	-	-	-
CCOc1ccccc1NC1=CC(=O)CC(c2ccccc2)C1 (centres undefined)	-	-	22	10	0	0	0	0	0
NC(=O)c1ncn([C@@H]2O[C@H](CO)[C@@H](O)[C@H]2O)n1	0	0	0	0	0	-	-	-	-
CC(=O)Nc1ccc2c(c1)C(=O)N(C)C[C@H](C)[C@H](CN(C)C(C)=O)O2	-	0	-	-	-	-	-	-	-
C[C@@H]1COCc2cn(nn2)CC[C@H](Cc2ccccc2)C(=O)N1	-	0	-	-	-	-	-	-	-
COc1ccc(/C=N\NC(=O)c2ccccc2F)cc1COc1ccc(F)cc1F	0	0	0	0	0	-	-	-	-
Cc1ccc(C(=O)Nc2cccc([N+](=O)[O-])c2)cc1S(=O)(=O)Nc1ccc(NC(=O)c2ccccc2)cc1	-	-	37	15	0	0	0	35	23
O=C(NN=Cc1ccccc1OC(F)F)c1cccc(S(=O)(=O)N2CCCC2)c1	0	0	0	0	0	-	-	-	-
COCC(=O)N1CCC2(CC1)CN(S(C)(=O)=O)[C@@H](CO)c1c2c2ccc(OC)cc2n1C	-	0	-	-	-	-	-	-	-
Cc1ncc2c(n1)-c1cc(F)ccc1SC2	0	0	0	0	0	-	-	-	-
COc1ccc(NC(=O)CN(C)C(=O)c2cn(-c3ccccc3)nc2-c2ccc(Cl)cc2)cc1	0	0	20	10	0	0	0	38	18
CCCN1C(=O)c2[nH]nc(-c3cc(Cl)c(C)cc3O)c2C1c1ccc(O)c(OC)c1 (centres undefined)	0	0	21	12	0	0	0	34	19
COCc1cn(CC[C@H]2CC[C@H](NC(=O)Nc3ccc(OC)cc3)[C@H](CO)O2)nn1	0	0	-	-	-	-	-	-	-
O=C(C[C@H]1CC[C@@H]2[C@H](COC[C@H](O)CN2C(=O)c2ccccc2)O1)N1CCc2ccccc2C1	0	0	-	-	-	-	-	-	-
COc1ccc(-n2c(Cc3cccs3)nnc2SCC(=O)Nc2ccc(OCc3ccccc3)cc2)cc1	-	-	21	11	0	0	0	25	16
Cc1ccc(NC(=O)CN(Cc2ccco2)Cc2ccccc2O)cc1C	0	0	28.0	13.8	0	0	0	30.4	14.2
OC(COCC(F)(F)C(F)(F)C(F)(F)C(F)F)Cn1c2ccccc2c2ccccc21 (centres undefined)	0	0	34	15	0	0	0	29	19
CCCN1C[C@H](C)[C@H](OC)CN(C)C(=O)c2cc(NC(=O)c3cccc(F)c3)ccc2OC[C@@H]1C	0	0	-	-	-	-	-	-	-
CO[C@H]1CN(C)C(=O)c2ccc(NC(C)=O)cc2OC[C@@H](C)N(CC2CCCCC2)C[C@@H]1C	0	0	-	-	-	-	-	-	-
O=C(CN1CCN(S(=O)(=O)c2ccc(Br)cc2)CC1)N/N=C/c1ccc(Cl)c([N+](=O)[O-])c1	0	0	26	11	0	0	0	26	14
COc1ccc(NS(=O)(=O)c2ccc(NC(=S)NC(=O)C(C)C)cc2)cc1	-	-	30	12	0	0	0	0	9.1
COc1ccc(C)cc1NC(=O)C(Sc1nnc(-c2ccncc2)n1-c1ccc(Cl)cc1)c1ccccc1 (centres undefined)	0	0	25	11	0	0	0	31	22
Cc1oc2ccc(O)cc2c1C(=O)c1ccc([N+](=O)[O-])cc1	0	0	0	0	0	-	-	-	-
O=C(NCCc1c[nH]c2ccccc12)c1ccc(Sc2ccccc2Cl)c([N+](=O)[O-])c1	-	-	23	9.1	0	0	0	27	19
SMILES	FGF22 binding	rRNA inh HTS	ADAM10 inh	ADAM17 inh	proKLK7 act	ADAM10 confirm	ADAM17 counter	ADAM10 ctr	ADAM17 confirm
Cc1ccc(NC(=O)c2nc[nH]c2C(=O)N[C@@H](C)C(=O)OC(C)(C)C)cc1	0	0	27	14	0	0	0	28	12
Cc1ccc(NC(=O)c2cccs2)cc1S(=O)(=O)Nc1cccc(Cl)c1	0	0	37	20	0	0	0	0	0
O=C1CCCN1c1ccc(S(=O)(=O)Oc2cccc(Cl)c2)cc1[N+](=O)[O-]	-	-	20	9.7	0	0	0	0	0
CCCN1C[C@H](C)[C@@H](OC)CN(C)C(=O)c2cc(NC(=O)Nc3cccc(OC)c3)ccc2OC[C@H]1C	-	0	-	-	-	-	-	-	-
C=CCn1c(C)cc(C2=NNC(=NC(C)(C)C)SC2)c1C	0	0	0	0	0	-	-	-	-
Cc1ccc(-n2c(Cc3cccs3)nnc2SCC(=O)Nc2ccc(OCc3ccccc3)cc2)cc1	-	-	21	12	0	0	0	22	15
Cc1cc(Cn2nc(-c3ccccc3)cc2C(=O)NCc2cccc(Br)c2)on1	0	0	37.1	10.8	0	0	0	23.8	16.0
Cc1ccc(NS(=O)(=O)c2ccc(C)c(NC(=O)c3ccc(S(=O)(=O)N4CCCCCC4)cc3)c2)c(C)c1	0	-	23	8.8	0	0	0	46	24
O=C(Cn1cnc([N+](=O)[O-])c1)Nc1cc(Oc2ccc(Cl)cc2Cl)cc([N+](=O)[O-])c1	-	-	23	9.5	0	0	0	33	17
